The whole screen tested about 5,500 compounds, of which about 2,000 (36%) were called active. Roughly 18% stayed inconclusive and do not appear here. No stated cut-off is given here; in the data, active means normalized growth mostly below about 0.91 (no sharp cut-off); inconclusive means no clear call, values can overlap the other calls; inactive means mostly above about 0.92. This is one part of the list.
Assay: chemical genetic growth profiling, strain panel (AID 1159580);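 further: tested at 20 µM; growth read once vehicle control cultures reached saturation at 30 °C; 1 = growth at the plate median or of vehicle wells; lower values mean less growth of the strain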
Settings: growth OD
[1] = S. cerevisiae deletion strains, locus YAL013W, strain DEP1, active compounds read low
[2] = S. cerevisiae deletion strains, locus YBR229C, strain ROT2, active compounds read low
[3] = S. cerevisiae deletion strains, locus YCL061C, strain MRC1, active compounds read low
[4] = S. cerevisiae deletion strains, locus YDL101C, strain DUN1, active compounds read low
[5] = S. cerevisiae deletion strains, locus YDR150W, strain NUM1, active compounds read low
[6] = S. cerevisiae deletion strains, locus YEL061C, strain CIN8, active compounds read low
[7] = S. cerevisiae deletion strains, locus YGR078C, strain PAC10, active compounds read low
[8] = S. cerevisiae deletion strains, locus YHR030C, strain SLT2, active compounds read low
[9] = S. cerevisiae deletion strains, locus YHR087W, strain rtc3, active compounds read low
[10] = S. cerevisiae deletion strains, locus YJL187C, strain SWE1, active compounds read low
[11] = S. cerevisiae deletion strains, locus YJR043C, strain POL32, active compounds read low
[12] = S. cerevisiae deletion strains, locus YJR075W, strain HOC1, active compounds read low
[13] = S. cerevisiae deletion strains, locus YKL190W, strain CNB1, active compounds read low
[14] = S. cerevisiae deletion strains, locus YLR039C, strain RIC1, active compounds read low
[15] = S. cerevisiae deletion strains, locus YLR058C, strain SHM2 (second series), active compounds read low
[16] = S. cerevisiae deletion strains, locus YLR085C, strain ARP6, active compounds read low
[17] = S. cerevisiae deletion strains, locus YLR262C, strain YPT6, active compounds read low
[18] = S. cerevisiae deletion strains, locus YML094W, strain GIM5, active compounds read low
[19] = S. cerevisiae deletion strains, locus YMR219W, strain ESC1, active compounds read low
[20] = S. cerevisiae deletion strains, locus YMR263W, strain SAP30, active compounds read low
[21] = S. cerevisiae deletion strains, locus YNL153C, strain GIM3, active compounds read low
[22] = S. cerevisiae deletion strains, locus YNL298W, strain CLA4 (second series), active compounds read low
[23] = S. cerevisiae deletion strains, locus YNL322C, strain KRE1, active compounds read low
[24] = S. cerevisiae deletion strains, locus YNR030W, strain Alg12, active compounds read low
[25] = S. cerevisiae deletion strains, locus YPL055C, strain LGE1, active compounds read low
[26] = S. cerevisiae deletion strains, locus YPL241C, strain CIN2, active compounds read low
[27] = S. cerevisiae deletion strains, locus YPR135W, strain CTF4, active compounds read low
[28] = S. cerevisiae strains, strain wild type, active compounds read low

Measured: normalized growth

O=S(=O)(c1ccc(Cl)c(Cl)c1)N1CCN(c2ccc(C(F)(F)F)cn2)CC1
active: [16] 1.35 [resistant]
inactive: [1] 1 | [2] 1.01 | [3] 1.05 | [4] 1.05 | [5] 1.02 | [6] 0.998 | [7] 1.05 | [8] 1.09 | [9] 1.02 | [10] 1.03 | [11] 1.03 | [12] 1.06 | [13] 1.02 | [14] 1 | [15] 1.02 | [17] 1 | [18] 1.04 | [19] 1.01 | [20] 1.04 | [21] 1.04 | [22] 1.04 | [23] 1.01 | [24] 1.04 | [25] 1.07 | [26] 1.11 | [27] 0.99 | [28] 1.01

COC(=O)c1csc2c(C(F)(F)F)cc(N3CCN(S(=O)(=O)c4ccc(C)cc4)CC3)nc12
inactive: [1] 1.01 | [2] 1 | [4] 1 | [5] 1.05 | [6] 1.01 | [7] 1.02 | [8] 1.16 | [9] 1 | [10] 1 | [11] 1.04 | [12] 0.999 | [13] 1.01 | [14] 1.01 | [15] 1.01 | [16] 1 | [17] 1.13 | [18] 0.998 | [19] 0.995 | [20] 1.03 | S. cerevisiae deletion strains, locus YNL128W, strain TEP1, active compounds read low 1 | [22] 1.02 | [23] 1 | [24] 1.03 | [25] 0.993 | [26] 0.986 | [27] 1.11 | [28] 1.01

Cc1oc(-c2ccccc2)cc1C(=O)N1CCN(c2ccc(C(F)(F)F)cn2)CC1
active: [1] 0.86 | [8] 0.433 | [16] 0.663 | [22] 0.826 | [24] 0.823 | [25] 0.709 | [27] 0.497
inactive: [2] 0.961 | [3] 0.984 | [4] 1 | [5] 0.858 | [6] 0.947 | [7] 0.963 | [9] 0.935 | [10] 0.988 | [11] 0.98 | [12] 0.964 | [14] 0.876 | [15] 0.977 | [17] 0.941 | [18] 0.875 | [19] 0.975 | [20] 0.919 | S. cerevisiae deletion strains, locus YMR307W, strain GAS1, active compounds read low 0.762 | [21] 0.978 | [23] 0.984 | S. cerevisiae deletion strains, locus YOL006C, strain TOP1, active compounds read low 0.795 | [28] 0.957

— PubChem BioAssay AID1159580 (chemical genetic matrix, 2015)
